The source of these data is PubChem BioAssay AID492992 (Johns Hopkins Ion Channel Center, 2010).

Broadly, the inhibition is how much of the control response was suppressed.

Hit rate of the full screen: of about 4,900 compounds, about 2,100 (43%) were called active.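 The calls were made as follows: active = thallium signal inhibited by more than 5 SD of the compound-free buffer control wells, on both duplicate plates; inactive = the rest.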 The set was probably picked from earlier hits. The list is a sample of the results.

Chain of Potassium channel subfamily K member 9 (Homo sapiens) (Q9NPC2 whole entry, looked up): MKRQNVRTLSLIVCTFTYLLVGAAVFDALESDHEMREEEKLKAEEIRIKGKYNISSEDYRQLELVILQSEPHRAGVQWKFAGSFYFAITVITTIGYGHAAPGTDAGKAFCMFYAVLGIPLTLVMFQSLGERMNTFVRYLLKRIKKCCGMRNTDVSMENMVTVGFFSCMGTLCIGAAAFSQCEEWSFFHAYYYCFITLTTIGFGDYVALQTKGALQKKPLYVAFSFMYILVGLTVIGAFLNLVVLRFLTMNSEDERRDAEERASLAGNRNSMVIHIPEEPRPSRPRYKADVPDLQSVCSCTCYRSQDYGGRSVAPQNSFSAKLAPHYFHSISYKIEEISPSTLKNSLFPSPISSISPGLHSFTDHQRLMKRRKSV

The test addresses Potassium channel subfamily K member 9 (Homo sapiens) (UniProt Q9NPC2). The experiment in a line: KCNK9 potassium channel inhibitors, confirmation, HEK293 cells, thallium flux, duplicate (AID 492992).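 As to inhibition: 0% = assay buffer control wells without compound.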 The following applies: FluxOR thallium flux fluorescence, at 10 µM; active compounds read high.
In the case of `CCc1ccccc1NC(=O)/C(=C/c1ccccc1)c1ccccc1`, the inhibition is 37.5% (active).
For the compound `Fc1cccc(Cl)c1CSc1ccc(-c2ccco2)nn1`, the inhibition was 67% (active).
On to `Cc1[nH][nH]c(=O)c1C(c1ccc(-c2ccc(Cl)cc2)o1)c1c(C)[nH][nH]c1=O`, for which the inhibition entry was “inactive”.
In the case of `CCOc1ccc(C(C)C)cc1S(=O)(=O)n1nc(C)cc1C`, the inhibition was 33% (active).
Next, `CCOC(=O)C(C)Sc1nc2ccccc2c(=O)n1CC1CCCCC1` (centres undefined): 40.5% (active).
In the case of `Cc1ccc(C2=NN(C)c3nc4ccccc4n3C2)cc1`, the inhibition result is “inactive”.
On to `CC(C)(C)NC(=O)NC(=O)CN1CCC(Cc2ccccc2)CC1`, for which the inhibition entry is “inactive”.
With `O=C(NC(=S)Nc1ccccc1C(=O)O)c1ccc(-c2ccc(Br)cc2)o1`, the inhibition entry is “inactive”.
Consider `Cc1cc(C)cc(OCC(=O)Nc2cc(NC(=O)COc3cc(C)cc(C)c3)cc(C(=O)O)c2)c1`, for which the inhibition result was “inactive”.
Take `CC(C)(C)C1CCC(C(=O)NCC(c2cccs2)N2CCOCC2)CC1` (centres undefined): the inhibition result was “inactive”.
With `Fc1ccc(Cn2nnnc2C(c2cccs2)N2CCCCCC2)cc1` (centres undefined), the inhibition is 49% (active).
On to `Cc1cccc(N(C)C(=O)CN2C(=O)COc3ccc(S(=O)(=O)N4CCCCCC4)cc32)c1`, for which the inhibition entry was “inactive”.
Consider `Cc1ccc(C2=Nc3c(ccc4ccccc34)C(c3ccncc3)=NN2)cc1`, for which the inhibition is 68.5% (active).
Consider `Cc1nc(N2CCN(c3ccccn3)CC2)c2c(C)c(C(=O)Nc3ccc(F)c(Cl)c3)sc2n1`, for which the inhibition is 48.5% (active).
As for `Cc1cccc(NC(=O)c2sc3nc4c(c(-c5ccco5)c3c2N)CCC4)c1`, the inhibition was 58.5% (active).
Next, `CCCCN(Cc1ccccc1)C(=O)C1CCN(Cc2sccc2C)CC1`: “inactive”.
Regarding `COCCNc1cc(-c2ccccc2)nc2cc(-c3cccc(F)c3)nn12`, the inhibition was 53.5% (active).
For the compound `COc1cccc(NC(=S)N(CCc2c(C)[nH]c3ccccc23)Cc2ccco2)c1`, the inhibition was 59% (active).
The same measure for `CCOC(=O)C1=C(C)Nc2sc(C(=O)c3ccc(Br)cc3)c(N)c2C1c1ccc(C(=O)OC)cc1` (centres undefined): 31% (active); for `CCOC(=O)Cc1cc(=O)[nH]c(=O)[nH]1`: 25% (active).
Next, `Cc1ccc(S(=O)(=O)N2CCN(C(=O)COC(=O)c3c(C)cc(C)cc3C)CC2)c(C)c1`: “inactive”.
As for `COc1ccc(OC)c(C(=O)c2coc3ccc(OC)cc23)c1`, the inhibition is 47% (active).
For the compound `C=CCc1cc(S(=O)(=O)c2ccc(O)c(CC=C)c2)ccc1O`, the inhibition was 69% (active).
With `O=C(Nc1ccc(Cl)c(Cl)c1)N1CC=C(c2ccccc2)CC1`, the inhibition was 30% (active).
For the compound `CCOc1ccc(C2c3[nH]c4ccccc4c3CCN2Cc2cccn2-c2ncccn2)cc1` (centres undefined), the inhibition is 35% (active).
The same measure for `CCCCCCCCn1c2c(c(=N)c3c1CCC3)CCCC2`: 62.5% (active); for `C=CCOc1ccc(/C=N/NC(=O)C(C)Sc2ccccn2)cc1OCC` (centres undefined): 46.5% (active); for `O=C(CNCCC1=CCCCC1)Nc1ccccc1N1CCCCCC1`: 51.5% (active).
`Cc1ccc(NC2CCCN(C(=O)CCC3(C)CC3)C2)cc1C` (centres undefined): the inhibition entry is “inactive”.
Turning to `O=C(CC(NC(=O)c1ccccc1)c1ccccc1)Nc1ccc(F)c(F)c1` (centres undefined), the inhibition entry was “inactive”.
With `Cc1cccc(NC(=O)CN2CCCN(S(=O)(=O)c3ccc(Br)s3)CC2)c1`, the inhibition entry is “inactive”.
Consider `CCCC(=O)n1nc(NCc2ccc(OC)cc2)nc1NCc1ccc(OC)cc1`, for which the inhibition entry was “inactive”.
Regarding `Cc1ccnc(N2CCN(C(=O)CSc3nc4ccccc4nc3N3CCCCC3)CC2)c1`, the inhibition entry was “inactive”.
For `C=CCN(N=Nc1cccc([N+](=O)[O-])c1)c1cccc([N+](=O)[O-])c1`, the inhibition is 57.5% (active).
For `COc1ccc(-c2nc(CCNC(=O)c3ccc(Br)o3)cs2)cc1`, the inhibition is 28.5% (active).
`COC(=O)c1cc(NC2c3ccccc3C(=O)N2c2ccc(Cl)cn2)cc(C(=O)OC)c1` (centres undefined): the inhibition is 29.5% (active).
Take `Cc1ccc(OS(=O)(=O)c2ccc(-c3csc(C)n3)s2)c(C)c1`: the inhibition entry was “inactive”.
In the case of `O=C(CSCc1ccc(Cl)cc1)N1CCN(Cc2ccc3c(c2)OCO3)CC1`, the inhibition entry was “inactive”.
With `Clc1ccc(CSc2nnc(/C=C/c3ccccc3)o2)c(Cl)c1`, the inhibition result was “inactive”.
Regarding `CCc1nnc(NS(=O)(=O)c2ccc(NC(=S)NC(=O)/C=C/c3cccs3)cc2)s1`, the inhibition entry was “inactive”.
Consider `CCOc1ccc(OCc2ccc(C(=O)Nc3cccc(C)n3)o2)cc1`, for which the inhibition entry is “inactive”.
Take `Cn1nc(-c2ccccc2)c(CSc2cccc(Cl)c2)c1Cl`: the inhibition is 34.5% (active).
For `CC1=NN(c2cccc(Cl)c2)C(=O)C12CC(C)=C(C)CS2` (centres undefined), the inhibition is 45.5% (active).
In the case of `CCOC(=O)c1c(NC(=O)CSc2cn(CC)c3ccccc23)sc2c1CCC2`, the inhibition result is “inactive”.
As to `COc1cccc(COC(=O)C2CCN(S(=O)(=O)c3ccc(Cl)cc3)CC2)c1OC`, the inhibition result is “inactive”.
Regarding `O=C(CSCc1ccc(Br)cc1)Nc1ccc(S(=O)(=O)N2CCCCCC2)cc1`, the inhibition result was “inactive”.
Next, `CCC/C=C(\CCC)C(NC(=O)Cc1ccccc1)c1ccc(C(=O)OC)cc1` (centres undefined): 67% (active).
As for `O=C(N/N=C/c1ccccn1)c1cccc(NC(=O)c2ccc(Cl)cc2)c1`, the inhibition is 48% (active).
Take `COc1ccc(C(CCN(Cc2ccc(OC)c(OC)c2)C(=O)CCl)c2ccccc2)cc1` (centres undefined): the inhibition is 36% (active).
For `Cc1cc(Oc2ccc(Cl)cc2)nc(SCC(=O)c2ccccc2)n1`, the inhibition is 34% (active).
Regarding `CCC(C)(C)n1nnnc1C(c1cccs1)N1CCN(c2nc3ccccc3s2)CC1` (centres undefined), the inhibition was 39% (active).
Regarding `CCn1cnc2scc(-c3ccc(C)c(C)c3)c2c1=O`, the inhibition entry was “inactive”.
As for `COc1ccc(C(=O)Nc2ccccc2C(=O)N/N=C/c2ccccc2OC)cc1`, the inhibition is 36.5% (active).
As to `O=C1/C(=C/c2ccc3c(c2)OCO3)CCC/C1=C\c1ccc2c(c1)OCO2`, the inhibition result is “inactive”.
Consider `O=C(Nc1ccc2c(c1)CCC2)c1cccc(S(=O)(=O)Nc2ccccc2Cl)c1`, for which the inhibition entry is “inactive”.
For `Cc1ccc(N2CCN(S(=O)(=O)c3ccc(F)cc3)CC2)c(C)c1`, the inhibition entry was “inactive”.
On to `COc1ccccc1N1CCN(c2ncnc3sc(C)c(-c4ccccc4)c23)CC1`, for which the inhibition is 56% (active).
For the compound `COC(=O)C1=C(Nc2ccc(C)cc2)C=C(C)C(C(=O)OC)C1c1ccc(F)cc1` (centres undefined), the inhibition is 36% (active).
In the case of `COc1cccc(C(=O)NCCSc2ccc(Br)cc2)c1`, the inhibition entry was “inactive”.
As to `CN(C)c1ccc(C(CNC(=O)c2ccc(F)cc2)c2c[nH]c3ccccc23)cc1` (centres undefined), the inhibition entry was “inactive”.
With `CCC1=NN(C(=O)Cc2ccc([N+](=O)[O-])cc2)C(O)(c2ccc(Br)cc2)C1` (centres undefined), the inhibition is 65% (active).
Take `Cc1onc(-c2ccc(Cl)cc2)c1-c1ccnn1S(=O)(=O)c1ccc(Cl)cc1`: the inhibition result is “inactive”.
Next, `Clc1cccc(-c2nc3nc4ccccc4nc3n2Cc2ccco2)c1`: 32% (active); `CCOc1cccc(OCCCOc2cccc3cccnc23)c1`: “inactive”; `Clc1ccc(COn2c(-c3ccc(Cl)cc3Cl)nc3ncccc32)cc1`: 41% (active).
Next, `O=C(Nc1cc(Cl)cc(Cl)c1)C(NCCCO)c1ccccc1` (centres undefined): “inactive”; `O=C(Nc1ccc(Oc2ccccc2)cc1)c1ccco1`: 50.5% (active); `Cc1ccc2c(c1)N(C(=O)CCC(=O)N1CCc3ccccc3C1)CCO2`: “inactive”.
Regarding `O=C(NCCCc1ccccc1)c1cc(COc2c(F)cccc2F)on1`, the inhibition result is “inactive”.
The same measure for `CCOC(=O)C(C)n1cnc2scc(-c3ccc(C)c(C)c3)c2c1=O` (centres undefined): “inactive”; for `CCCCCCCCCCOC(=O)Cn1c(COc2cccc(OC)c2)[n+](C)c2ccccc21`: 67% (active).
The same measure for `CCOC(=O)CSc1nc2c(sc(=S)n2CCc2ccccc2)c(=O)n1Cc1ccco1`: 29.5% (active); for `O=S(=O)(c1ccc(F)cc1)N1CCN(Cc2ccccc2C(F)(F)F)CC1`: “inactive”.
On to `COc1ccc(CCNc2ncnc3c2nnn3Cc2ccccc2)cc1`, for which the inhibition entry was “inactive”.
Next, `CCOc1ccc2[nH]c(=O)c(CN(Cc3nnnn3CCc3ccccc3)CC3CCCO3)cc2c1` (centres undefined): 32% (active); `O=C(COC(=O)c1c2c(nc3ccccc13)CCCC2)c1ccc(Br)s1`: “inactive”.
The same measure for `CCC1(C)Cc2c(sc3[nH]c(=S)n(Cc4ccccc4)c(=O)c23)CO1` (centres undefined): “inactive”; for `COc1ccc(C(C)=O)cc1COc1ccc(Cl)c(C)c1`: 46% (active).
The same measure for `CCCCOC(=O)CCCc1ccc([N+](=O)[O-])cc1[N+](=O)[O-]`: “inactive”; for `CCOC(=O)c1c(NC(=O)CCCN2CCOCC2)sc2c1CC(C)(C)OC2`: “inactive”; for `CCc1cccc(C)c1N(C(=O)Cn1c(CO)nc2ccccc21)C(C)COC` (centres undefined): 37.5% (active).
For `Cc1cccc2cc(CN(Cc3nnnn3Cc3ccccc3)C3CCCC3)c(=O)[nH]c12`, the inhibition was 27% (active).
For `COC(=O)c1cccc(C(=O)N2CCCC(Nc3ccc4c(c3)OCCO4)C2)c1` (centres undefined), the inhibition entry is “inactive”.
Turning to `O=C(Cc1ccccc1)n1nc(-c2ccccc2)nc1NCc1ccco1`, the inhibition entry is “inactive”.
In the case of `O=C1CC(NNc2ccccc2)C(=O)N1c1cccc(Cl)c1` (centres undefined), the inhibition result was “inactive”.
For the compound `O=C(Nc1ccc(S(=O)(=O)N2CCCCC2)cc1)C1CCN(C(=O)c2ccc(F)cc2)CC1`, the inhibition result is “inactive”.
As for `Cc1ccc(Cn2ccc(NC(=O)c3cc(C(C)C)on3)n2)cc1`, the inhibition result was “inactive”.
As for `CC1=C/C(=N\OS(=O)(=O)c2ccccc2)C=CC1=O`, the inhibition result is “inactive”.
`COc1cc(C(CCN2CCN(c3ccccc3)CC2)c2c(OC)cc(OC)c3ccc(=O)oc23)cc(OC)c1OC` (centres undefined): the inhibition entry is “inactive”.
Next, `CCCCCC(O)c1cccc(OCc2ccc3ccccc3n2)c1` (centres undefined): 74.5% (active); `O=[N+]([O-])/C=C/c1ccc2c(ccn2Cc2ccccc2)c1`: “inactive”.
For the compound `COc1cc(C2CC(=O)N3CN(Cc4ccccc4)CSC3=C2C#N)ccc1OCc1ccccc1` (centres undefined), the inhibition entry is “inactive”.
Next, `COc1ccc2c(c1)C(c1cccs1)=NNC(c1cccnc1)=N2`: 43% (active); `CCCN1C(=O)C(Cc2nc3ccccc3c(=O)n2-c2ccccc2)c2cc(C)ccc21` (centres undefined): 47% (active); `COc1cccc(-c2cc3nc4c(c(N5CCC6(CC5)OCCO6)n3n2)CCCC4)c1`: “inactive”.
Consider `CC1=CC(C)(C)N(C(=O)CSc2nnc(-c3ccccc3)o2)c2ccc(C)cc21`, for which the inhibition entry was “inactive”.
Next, `O=[N+]([O-])c1ccc(N2CCN(CC(O)COc3ccccc3)CC2)cc1` (centres undefined): “inactive”; `CCCOc1ccc2c3c(c(=O)oc2c1OCCC)CCC3`: 66.5% (active).
The same measure for `Cc1ccccc1CSCCNC(=O)c1ccc(N(C)S(=O)(=O)c2ccccc2)cc1`: “inactive”.
